From the supplement of paper PMC6897291
Counter-ions that a name gives are not always drawn.

test system: RIVA; assay: growth inhibition by drug alone (1 - RLU/untreated control) (fraction); higher = stronger inhibition; settings: 10 nM; time (day): 3; 177Lu-lilotomab satetraxetan 0 ug/ml
Summary of the method: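 Plates pre-printed with the Selleck Cambridge Cancer Compound library at 10/100 nM (RIVA) or 10/1,000 nM (U-2932) received 3,000 cells/well. These cells had been washed after 18 h untreated or with a radiolabelled anti-CD37 antibody conjugate (~600 MBq/mg; 0.5 µg/ml RIVA, 1 µg/ml U-2932). Growth inhibition was obtained from RealTime-Glo luminescence in relation to untreated no-drug wells. Each daily read from day 3, taken after 1 h at 37°C, was converted as 1 − RLU/mean of 48 such wells per plate.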

SMILES	growth inhibition by drug alone
O=C1CN2Cc3c(ccc(Cl)c3Cl)N=C2N1 [Anagrelide]	-0.0185
Cc1cc(Nc2cc(N3CCN(C)CC3)nc(/C=C/c3ccccc3)n2)n[nH]1	-0.27
CCc1cc(Nc2nccc(-c3c(-c4ccc(OC)c(C(=O)Nc5c(F)cccc5F)c4)nc4ccccn34)n2)c(OC)cc1N1CCC(N2CCN(S(C)(=O)=O)CC2)CC1	0.0601
O=C1CN2Cc3c(ccc(Cl)c3Cl)N=C2N1 [Anagrelide hydrochloride]	0.16
O=C(NCCCNc1nc(Nc2cccc(NC(=O)N3CCCC3)c2)ncc1I)c1cccs1	0.342
CCC[C@H](NC(=O)/C(C#N)=C/c1cccc(Br)n1)c1ccccc1	-0.0156
COc1cc2nc(N3CCCN(C)CC3)nc(NC3CCN(Cc4ccccc4)CC3)c2cc1OC	0.0768
C#Cc1cccc(Nc2ncnc3cc(OCCOC)c(OCCOC)cc23)c1 [Erlotinib HCl]	0.349
CN(C)c1ccccc1CN1CCCN(Cc2ccccc2N(C)C)C1c1ccncc1	-0.0275
COc1cc2c(NC3CCN(C)CC3)nc(N3CCCN(C)CC3)nc2cc1OCCCN(C)C	-0.117
COc1ccc(COc2cc3oc(=O)c4cc(C(C)O)ccc4c3cc2OC)cc1 (stereo not given) [Palomid 529]	0.0296
CO[C@@H](C(=O)N1Cc2[nH]nc(NC(=O)c3ccc(N4CCN(C)CC4)cc3)c2C1)c1ccccc1	-0.0286
Cn1cc(C2=C(c3ccc(Cl)cc3Cl)C(=O)NC2=O)c2ccccc21	-0.0583
CCc1ccc(CCOc2ccc(CC3SC(=O)NC3=O)cc2)nc1 (stereo not given) [Pioglitazone (Actos)]	-0.15
O=C(O)C1(C(=O)O)CCC1.[NH2-].[NH2-].[Pt+2] [Carboplatin]	-0.0898
CS(=O)(=O)c1ccc(C(=O)Nc2ccc(Cl)c(-c3ccccn3)c2)c(Cl)c1 [Vismodegib (GDC-0449)]	0.089
OCCn1cc(-c2ccc3c(c2)CC/C3=N\O)c(-c2ccncc2)n1	-0.166
CC[C@@H]1C(=O)N(C)c2cnc(Nc3ccc(C(=O)NC4CCN(C)CC4)cc3OC)nc2N1C1CCCC1	0.903
CC[C@]1(O)C[C@H]2CN(CCc3c([nH]c4ccccc34)[C@@](C(=O)OC)(c3cc4c(cc3OC)N(C=O)[C@H]3[C@@](O)(C(=O)OC)[C@H](OC(C)=O)[C@]5(CC)C=CCN6CC[C@]43[C@@H]65)C2)C1 [Vincristine]	0.941
CC(C)(C)c1ccc(S(=O)(=O)/C=C/C#N)cc1	-0.0115
Cc1cn(-c2cc(NC(=O)c3ccc(C)c(Nc4nccc(-c5cccnc5)n4)c3)cc(C(F)(F)F)c2)cn1 [Nilotinib (AMN-107)]	-0.0335
CC(C)(C#N)c1cc(Cn2cncn2)cc(C(C)(C)C#N)c1 [Anastrozole]	0.0128
C=CCn1c(=O)c2cnc(Nc3ccc(N4CCN(C)CC4)cc3)nc2n1-c1cccc(C(C)(C)O)n1	-0.0778
Cn1cnc(N)c2ncnc1-2 [3-Methyladenine]	0.018
CCc1c2c(nc3ccc(OC(=O)N4CCC(N5CCCCC5)CC4)cc13)-c1cc3c(c(=O)n1C2)COC(=O)[C@]3(O)CC [Irinotecan HCl Trihydrate (Campto)]	-0.0524
